# Measurements taken from PubChem BioAssay (NCI).
# This is part of a sample that, as a whole, favours compounds with a hit. Of some 83,000 tested, about 20% had one in any assay.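 Interpretation: 100, growth as untreated; towards 0, rising growth inhibition; 0, no net growth; 0 to -100, cell death. Compounds scoring below 10 were considered active.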 Active and inactive are the calls of the source.
# System: 786-0 renal
# Experiment: NCI-60 one-dose screen, 48 h (100 = growth as untreated, 0 = no growth, -100 = all killed)
# Conditions: 10 µM unless noted
row,Structure (SMILES),growth
1,CCCCCSB(SCCCCC)c1ccccc1,103% (inactive)
2,c1ccc(CNc2ccc3nc(CCC4CCCCC4)[nH]c3c2)cc1,62.2% (inactive)
3,S=c1ssnc1-c1cccs1,65.1% (inactive)
4,O=C(/C=C/c1ccc(Br)cc1)c1ccc(-n2cc(CN3CCN(c4cc5c(cc4F)c(=O)c(C(=O)O)cn5C4CC4)CC3)nn2)cc1,76.7% (inactive)
5,COc1ccc(Cc2cnc(NC(=O)c3sc4ccccc4c3Cl)s2)cc1,36.7% (inactive)
6,N#C/C(=C\c1ccc(Cl)cc1Cl)C(=O)Nc1ncc(Cc2ccc(Cl)c(Cl)c2)s1,93.2% (inactive)
7,N#Cc1c(-c2cccc([N+](=O)[O-])c2)cc(-c2ccc(Nc3nc(Nc4ccc(F)cc4)nc(Nc4ccc(F)cc4)n3)cc2)nc1N,94.6% (inactive)
8,O=C(CCCCCCN1CC(=O)N2[C@@H](c3ccc(Cl)cc3)c3[nH]c4ccccc4c3C[C@H]2C1=O)NO,83.9% (inactive)
9,CCCCCCCCn1ccc2cc(NC(=O)Cn3cc(CN4CCC(C)CC4)nn3)ccc21,0.91% (active)
10,CCCC(O)Cn1ncc(C(=O)OCC)c1NC(=O)NCc1cccc(F)c1 (stereo not given),73.4% (inactive)
11,COc1cc2c3c(c1O)-c1ccccc1[C@@H]1OC(=O)N(CC2)[C@H]31,102% (inactive)
12,C/C(=C(/c1ccc(Cl)cc1)c1ccc(OCCCN(C)C)cc1)c1ccc(Cl)cc1,86.8% (inactive)
13,Cc1cc(C(=O)Nc2cc(Nc3ncccc3-c3ncnc4nc[nH]c34)ccc2F)cc(C(F)(F)F)c1,63.5% (inactive)
14,CCOC(=O)NN1CC(O)=C(c2nc(-c3ccc(Br)cc3)cs2)C1=N,111% (inactive)
15,O=C1C(Cl)=C(NCCN2CCOCC2)C(=O)c2ncccc21,18.1% (inactive)
16,O=C(Nc1ccc(F)cc1)Nc1ccccc1CNc1nc(Nc2ccc(OCCN3CCCC3)cc2)ncc1Cl,-16.3% (active)
17,C[C@H]1[C@H](C)CC[C@]2(C(=O)O)CC[C@]3(C)C(=CC[C@@H]4[C@@]5(C)C[C@@H](Cc6cn([C@@H]7O[C@H](CO)[C@@H](O)[C@H](O)[C@H]7O)nn6)[C@H](O)C(C)(C)[C@@H]5CC[C@]43C)[C@H]12,94.6% (inactive)
18,COC(=O)c1ccc2c(c1)c1c(C)c3ccncc3c(C)c1n2C,28.5% (inactive)
19,COc1cc(C(=O)c2c(-c3ccccc3)oc3c(OC)cccc23)cc(OC)c1O,33.4% (inactive)
20,C=C1C(=O)O[C@H]2[C@H]1CC/C(CNC(=O)c1cc3ccccc3[nH]1)=C\CC[C@@]1(C)O[C@@H]21,-67.3% (active)

row,Structure (SMILES),growth
1,O=P(O)(O)OCC1OC(n2cnc3c(NCc4ccccc4)ncnc32)C(O)C1O (stereo not given),21.3% (inactive)
2,CCN(CC)CCCNCc1cc(-c2ccccc2)nc2cc(Cl)ccc12,-27.6% (active)
3,COc1cc2nc(Nc3cccc(F)c3)nc(Nc3cc(C)[nH]n3)c2cc1OC,-81.8% [20 µM] (active)
4,CCC/C(=N\NC(N)=O)C(OC)OC,99.4% (inactive)
5,O=C1c2cc3c(cc2-c2c1c1ccc(Cl)cc1c(=O)n2C[C@H](O)CO)OCO3,-42.2% (active)
6,CCSC1=CC(=O)c2ccccc2C1=O,111% (inactive)
7,COc1cc(-c2nc3occn3c2-c2ccnc(NCCCNS(=O)(=O)c3ccccc3)n2)ccc1F,63.8% (inactive)
8,COC1=CC(c2ccc[nH]2)=N/C1=C\c1[nH]c(C)c(CC(=O)OCc2ccccc2)c1C,-23.7% (active)
9,O=C(CSc1nnc2sc(Nc3cccc(Cl)c3)nn12)c1ccc(F)cc1,91.4% (inactive)
10,COc1ccc(C2=Nc3c(N)ncnc3NC(c3cccc(Nc4ccnc5cc(C(F)(F)F)ccc45)c3)C2)cc1 (stereo not given),59.4% (inactive)
11,Nc1c(C(=O)Nc2cccc3ncccc23)sc2nc3c(cc12)C(=O)CCC3,56.5% (inactive)
12,C#CCn1cnc2c(Nc3cccc(NC(=O)CCl)c3)ncnc21,49.2% (inactive)
13,COc1cc2oc(-c3cccc(NC(=O)c4ccc5c(c4)OCO5)c3)cc(=O)c2c(OC)c1OC,19.5% (inactive)
14,CCOC(=O)CSc1nc2sc3c(c2c(=O)n1-c1ccc([N+](=O)[O-])cc1)CCCCC3,71.3% (inactive)
15,Cn1cc(-c2nn3cc(-c4ccccc4)nc3s2)c2ccccc21,99.4% (inactive)
16,C=C1C(=O)O[C@H]2[C@H]1CC/C(COC(=O)NCCCCCCCCNC(=O)OC/C1=C/CC[C@@]3(C)O[C@H]3[C@H]3OC(=O)C(=C)[C@@H]3CC1)=C\CC[C@@]1(C)O[C@@H]21,-89.9% (active)
17,Oc1c(I)cc(-c2nc3ccccc3s2)cc1CN(Cc1ccccn1)Cc1ccccn1,2.78% (active)
18,Cc1ncc(C(=O)Nc2ccc(CN3CCN(C)CC3)c(C(F)(F)F)c2)cc1C#Cc1cnc(N)c2ccncc12,-45% (active)
19,O=C1/C(=C/c2ccc(C(F)(F)F)cc2)COc2ccc(O)c(O)c21,-78.6% (active)
20,O=C1N[C@@H]2[C@@H](O)[C@@H](O)[C@H](O)C[C@H]2c2cc3c(c(O)c21)OCCO3,-1.5% (active)
